An excerpt weighted towards active compounds, which were near 1.4% of everything screened.
Mtb MbtI inh: blocks the Mycobacterium tuberculosis siderophore enzyme MbtI; P9WFX0; purified MbtI enzyme, fluorescence intensity read-out; inhibition, % (no concentration beside the values); 0.89% of 100,000 active; AID 493033; in the data active = inhibition mostly above about 56%, no sharp cut-off; inactive = mostly below about 77%
Polio RdRp inh: poliovirus RNA polymerase inhibition. 0.66% of 150,000 active. % elongation, % (compound at 16.7 µg/mL). poliovirus polymerase elongation, fluorescence polarization; stronger effect = lower value; in the data active = % elongation below about 90%
Mtb MenB inh: inhibitors of Mycobacterium tuberculosis MenB enzyme; 0.43% of 100,000 active; MenB enzyme assay, absorbance read-out; inhibition, % (no concentration beside the values); P9WNP5; in the data active = inhibition above about 21%, passing the limit was not always enough
Target sequence (P9WNP5 whole entry, looked up): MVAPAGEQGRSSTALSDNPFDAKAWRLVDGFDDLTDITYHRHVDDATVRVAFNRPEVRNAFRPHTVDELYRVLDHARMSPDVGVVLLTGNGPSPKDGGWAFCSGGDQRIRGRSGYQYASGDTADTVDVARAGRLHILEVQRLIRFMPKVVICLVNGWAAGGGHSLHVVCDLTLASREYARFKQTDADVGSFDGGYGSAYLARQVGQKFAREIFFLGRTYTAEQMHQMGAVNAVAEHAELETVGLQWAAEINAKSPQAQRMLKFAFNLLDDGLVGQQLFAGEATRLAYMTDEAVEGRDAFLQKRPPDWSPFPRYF
* = called active by the depositor; i = inactive; · = no result given.

SMILES | Mtb MbtI inh | Polio RdRp inh | Mtb MenB inh
C(=C/c1ccccc1)/CN1CCN(Cn2nnc3ccccc32)CC1 | · | 102.0 | -9.5
Cc1ccc(Nc2nnc(SCc3nc4sc(C(=O)O)c(C)c4c(=O)[nH]3)s2)cc1C | 2.9 | 81.0* | -15.0
CCOC(=O)C1C(=O)C=C(c2ccc(NS(C)(=O)=O)cc2)CC1c1ccco1 (stereo not drawn) | 14.5 | 102.0 | -40.8
COC(=O)C1(N)CCCCC1 | -13.8 | · | ·
CC1CC(C)CN(CC(=O)Nc2cccnc2Cl)C1 (stereo not drawn) | -4.8 | 100.0 | -26.0
C=CCN1C(=O)/C(=C\c2ccc(N(CC)CC)cc2)C(=O)NC1=S | 78.9* | 100.0 | -34.6
CCOC(=O)/C(C#N)=C1\C(=O)Nc2ccccc21 | 27.4 | 101.0 | 18.2
CC(CC(=O)N1CCCc2ccccc21)S(=O)(=O)c1ccc2c(c1)NC(=O)CO2 (stereo not drawn) | 0.3 | 99.0 | 4.1
S=c1[nH]nc(CCCc2n[nH]c(=S)o2)o1 | 19.0 | 91.0 | 1.3
COc1cccc(C(=O)Nc2cc3cc(OC)ccc3oc2=O)c1 | · | 85.0* | ·
O=C(O)C1c2ccccc2C(=O)N(C2CCCC2)C1c1cccs1 (stereo not drawn) | 9.1 | · | ·
Cc1cc(C)[n+]2c(n1)SC(C)C2 (stereo not drawn) | 11.8 | 100.0 | 7.8
CC(=O)N/N=C/c1c[nH]c2ccc(Br)cc12 | 18.0 | 99.0 | -12.4
CC(=O)N1Cc2ccccc2CC1C(=O)NCc1ccc2c(c1)OCO2 (stereo not drawn) | -15.6 | 103.0 | -8.2
CCOc1ccc(CN2CCc3nc(N4CCN(c5ccccn5)CC4)ncc3C2)cc1OC | · | 13.0* | ·
Cc1nnc(N2CCCC2)c2c1nnn2Cc1ccccc1Cl | -12.6 | 101.0 | 8.7
Cc1ccccc1OCCSc1nnc(-c2cccs2)o1 | · | 109.0 | ·
Cc1ccc(Nc2nc(N)nc(CN3CCN(S(=O)(=O)c4ccc5c(c4)CCC5)CC3)n2)cc1 | 5.5 | 103.0 | -31.0
COc1ccc(Cc2nc(S(=O)(=O)c3ccc(C)cc3)c(NCc3ccccc3)o2)cc1 | 78.1 | 101.0 | -20.1
CC(C)c1ccccc1NC(=O)/C=C/c1ccco1 | 21.9 | 100.0 | -3.5
COC(=O)CSc1ncc(C#N)c(N)n1 | 34.0 | 102.0 | 16.6
O=C1C(c2c(O)[nH]c3ccccc23)=Nc2ccccc21 | -5.4 | 99.0 | 2.8
O=C(C1CCN(c2ncnc3sccc23)CC1)N1CCCCCC1 | -0.1 | 103.0 | -13.7
N#CC(C#N)=CNc1nccs1 | 105.9 | 103.0 | -5.8
CC1(C)CC(NCc2cccs2)CC(C)(C)N1 | · | 102.0 | 6.8
SMILES | Mtb MbtI inh | Polio RdRp inh | Mtb MenB inh
O=C(NN=C1CCCCC1)C1CC1c1ccccc1 (stereo not drawn) | 4.0 | 101.0 | 28.8
O=C1CC(c2nnc(Cc3cccc(Cl)c3)o2)CN1c1ccccc1 (stereo not drawn) | · | 103.0 | ·
O=C1C=CC(=O)N1c1ccc2ccccc2c1 | 99.6* | 98.0 | 3.3
CCc1nc2ccccc2c(N)c1C | · | 90.0* | 14.1
Cc1ccccc1NC(=O)/C=C\C(N)=O | 99.5* | 104.0 | -7.5
C1CNCCN1 | -24.6 | 98.0 | -1.1
COC(=O)c1c(C)nn(-c2ccccc2)c1NC(=O)C(C)Oc1ccc(Cl)cc1 (stereo not drawn) | -3.0 | 101.0 | -28.3
CCOC(=O)c1c(-c2cccs2)csc1NC(=O)c1ccccc1 | 11.1 | 106.0 | -33.9
CCC(c1nnc(SCC(=O)NCCc2ccc(Cl)cc2Cl)o1)N(C)C (stereo not drawn) | 78.6* | 101.0 | -16.5
Brc1ccc(-c2csc(N/N=C/c3ccco3)n2)cc1 | -2.0 | 100.0 | -47.7
O=C1OC2C(C(=O)O)Sc3c(sc(=O)n3-c3ccccc3)C2c2cc(Br)ccc21 (stereo not drawn) | -7.3 | 100.0 | 39.3*
N#Cc1ccc(CSc2nc3ccccc3c(=O)[nH]2)cc1 | 53.4* | 99.0 | -13.7
Cc1nn(-c2ccccc2)c(OC(=O)C(C)C)c1Sc1ccc(Cl)cc1 | · | 108.0 | ·
C=CCn1c(SCc2cn3ccccc3n2)nnc1-c1cccc(S(=O)(=O)N(CC)CC)c1 | -1.4 | 99.0 | -30.3
CCS(=O)(=O)c1ccc2oc(=O)c(/C=C(\O)C(C)(C)C)nc2c1 | 9.7 | 100.0 | 55.3*
COc1ccc2c(c1)C(=O)N(c1ccccc1)C(=O)C2 | i | 96.0 | -61.8
COc1cccc(COCC(O)CN2CCC(C(N)=O)CC2)c1 (stereo not drawn) | 99.1* | 101.0 | -8.7
O=C(Cc1cn2ccsc2n1)NC12CC3CC(CC(C3)C1)C2 | -7.4 | 109.0 | -44.6
Sc1ccc2c(c1)OCCCO2 | 94.1* | 98.0 | 5.8
COc1cccc(NC(=O)Nc2cn(C)c(=O)c3ccccc23)c1 | -29.2 | 85.0* | -14.4
C=CCN1C(=O)/C(=C\c2cc3c4c(c2)CCCN4CCC3)C(=O)NC1=S | -1.8 | 98.0 | -1.7
Cc1nn(CCC#N)c2c1P(=S)(N1c3ccccc3CC1C)/C(=C1\N(C)c3ccccc3C1(C)C)C=N2 (stereo not drawn) | 57.2* | 98.0 | -60.4
O=c1sc2c(n1-c1ccccc1)SCC1COc3ccccc3C21 (stereo not drawn) | 21.1 | 95.0 | -17.4
CCC(c1nnc(SCC(=O)NCC(C)C)o1)N(C)C (stereo not drawn) | -3.4 | 104.0 | -7.0
COC(=O)c1cc(-c2ccc(Cl)cc2)on1 | · | 101.0 | 26.3
CCS(=O)c1ccccc1C(=O)OCC(=O)NCc1ccc(C)cc1 (stereo not drawn) | -0.2 | 107.0 | -13.1
COC(=O)C1(C(C)C)NC(c2ccccc2OC)C2C(=O)N(C)C(=O)C21 (stereo not drawn) | -6.7 | 102.0 | 27.1*

From PubChem BioAssay
